# Data: the supplement of paper PMC8728848
# The full list was thinned out, with the strongest signals kept by preference.
# What was measured:
# Test in all cases: glycan array binding signal (z-score within array); higher = stronger binding
# Conditions in all cases: glycan notation: IUPAC condensed, linker removed
# [1] = molecular target: Fuc(a1-2)Gal(b1-3)[Fuc(a1-4)]GlcNAc
# Summary of the method: (§1)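 The binding signal is a Z-score computed within each array. Data were drawn from 3228 arrays in the Consortium for Functional Glycomics database, restricted to those with a known protein sequence. Scores were averaged over arrays of the same protein sequence at different concentrations or buffers, and over linkers, and negative values can be taken as non-binding.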
# Fuc(a1-2)Gal(b1-4)Glc6S = molecular target: Fuc(a1-2)Gal(b1-4)Glc6S
# Summary of the method: as §1
# [2] = molecular target: Fuc(a1-2)Gal(b1-4)[Fuc(a1-3)]GlcNAc(b1-3)Gal(b1-4)[Fuc(a1-3)]GlcNAc
# Summary of the method: as §1
# Fuc(a1-2)Gal6S(b1-4)Glc = molecular target: Fuc(a1-2)Gal6S(b1-4)Glc
# Summary of the method: as §1
# [3] = molecular target: Fuc(a1-2)[GalNAc(b1-3)]Gal
# Summary of the method: as §1
# [4] = molecular target: Fuc(a1-3)[Gal(b1-4)]Glc6S
# Summary of the method: as §1
# [5] = molecular target: Fuc(a1-3)[Gal(b1-4)]GlcNAc(b1-3)GalNAc
# Summary of the method: as §1
# [6] = molecular target: Fuc(a1-3)[Gal3S(b1-4)]GlcNAc6S
# Summary of the method: as §1
# Gal(a1-2)Gal = molecular target: Gal(a1-2)Gal
# Summary of the method: as §1
# Gal(a1-3)Gal = molecular target: Gal(a1-3)Gal
# Summary of the method: as §1
# [7] = molecular target: Gal(a1-3)Gal(b1-4)GlcNAc(b1-3)GalNAc
# Summary of the method: as §1
# [8] = molecular target: Gal(a1-4)Gal(b1-4)GlcNAc(b1-2)Man(a1-3)[Gal(a1-4)Gal(b1-4)GlcNAc(b1-2)Man(a1-6)]Man(b1-4)GlcNAc(b1-4)GlcNAc
# Summary of the method: as §1
# Gal(a1-6)Glc = molecular target: Gal(a1-6)Glc
# Summary of the method: as §1
# [9] = molecular target: Gal(b1-4)GlcNAc(b1-2)Man(a1-6)[Man(a1-3)]Man(b1-4)GlcNAc(b1-4)GlcNAc
# Summary of the method: as §1
# [10] = molecular target: Gal(b1-4)GlcNAc(b1-3)Gal(b1-4)GlcNAc
# Summary of the method: as §1
# [11] = molecular target: Gal(b1-4)GlcNAc(b1-3)[Gal(b1-4)GlcNAc(b1-6)]GalNAc
# Summary of the method: as §1
# [12] = molecular target: Gal(b1-4)GlcNAc(b1-6)GalNAc
# Summary of the method: as §1
# GalNAc(b1-3)Gal = molecular target: GalNAc(b1-3)Gal
# Summary of the method: as §1
# [13] = molecular target: GalNAc(b1-3)Gal(a1-4)Gal(b1-4)GlcNAc(b1-3)Gal(b1-4)Glc
# Summary of the method: as §1
# [14] = molecular target: GlcNAc(b1-2)[GlcNAc(b1-4)]Man(a1-3)[GlcNAc(b1-2)Man(a1-6)]Man(b1-4)GlcNAc(b1-4)GlcNAc
# Summary of the method: as §1
# GlcNAc(b1-4)GlcNAc = molecular target: GlcNAc(b1-4)GlcNAc
# Summary of the method: as §1
# GlcNAc(b1-6)GalNAc = molecular target: GlcNAc(b1-6)GalNAc
# Summary of the method: as §1
# Man(a1-2)Man(a1-3)Man = molecular target: Man(a1-2)Man(a1-3)Man
# Summary of the method: as §1
# [15] = molecular target: Man(a1-2)Man(a1-3)[Man(a1-2)Man(a1-6)]Man(a1-6)[Man(a1-2)Man(a1-2)Man(a1-3)]Man
# Summary of the method: as §1
# [16] = molecular target: Man(a1-3)[Man(a1-6)]Man(a1-6)[Man(a1-3)]Man(b1-4)GlcNAc(b1-4)GlcNAc
# Summary of the method: as §1
# [17] = molecular target: Neu5Ac(a2-3)Gal(b1-3)GlcNAc(b1-3)Gal(b1-3)GlcNAc
# Summary of the method: as §1
# [18] = molecular target: Neu5Ac(a2-3)Gal(b1-3)[Fuc(a1-4)]GlcNAc(b1-3)Gal(b1-3)[Fuc(a1-4)]GlcNAc
# Summary of the method: as §1
# [19] = molecular target: Neu5Ac(a2-3)Gal(b1-3)[Neu5Ac(a2-3)Gal(b1-4)]GlcNAc
# Summary of the method: as §1
# [20] = molecular target: Neu5Ac(a2-3)Gal(b1-4)GlcNAc(b1-6)[Gal(b1-3)]GalNAc
# Summary of the method: as §1
# [21] = molecular target: Neu5Ac(a2-3)Gal(b1-4)[Fuc(a1-3)]GlcNAc(b1-3)GalNAc
# Summary of the method: as §1
# [22] = molecular target: Neu5Ac(a2-3)GalNAc(b1-4)GlcNAc
# Summary of the method: as §1
# [23] = molecular target: Neu5Ac(a2-6)Gal(b1-4)GlcNAc
# Summary of the method: as §1
# [24] = molecular target: Neu5Ac(a2-6)Gal(b1-4)GlcNAc(b1-2)Man(a1-3)Man(b1-4)GlcNAc(b1-4)GlcNAc
# Summary of the method: as §1
# [25] = molecular target: Neu5Ac(a2-6)Gal(b1-4)GlcNAc(b1-2)Man(a1-3)[Man(a1-6)]Man(b1-4)GlcNAc(b1-4)GlcNAc
# Summary of the method: as §1
# [26] = molecular target: Neu5Ac(a2-6)Gal(b1-4)GlcNAc(b1-2)Man(a1-6)[Man(a1-3)]Man(b1-4)GlcNAc(b1-4)GlcNAc
# Summary of the method: as §1
# Neu5Ac(a2-8)Neu5Ac = molecular target: Neu5Ac(a2-8)Neu5Ac
# Summary of the method: as §1
# [27] = molecular target: Neu5Ac(a2-8)Neu5Ac(a2-8)Neu5Ac(a2-3)[GalNAc(b1-4)]Gal(b1-4)Glc
# Summary of the method: as §1
# [28] = molecular target: Neu5Ac(a2-8)Neu5Ac(a2-8)Neu5Ac(a2-8)Neu5Ac(a2-3)[GalNAc(b1-4)]Gal(b1-4)Glc
# Summary of the method: as §1
binder,measurement,setting,value
"cupB6 (Pseudomonas aeruginosa), Q02SP7 (protein) MSMRLFPGRVSLRRRPGAQARQALVLGLCCLTGGQAWALNEVALNCSFGNGKGLPWRVVNELTSGTAKGTVLFARPVSLFLSYKPQASQEAHELVLGGNWSGVGYPGPYGTVASDVKGIGYRISVDAQDGVKRVIPVDNQPHALDKRVTSFSGSTTSDYLQELVLTVDPGELPAGDLKVTSVSGSATLNLWAVDRLKGEASIGSVLAVPADNYPTGVCRKPYSLIGPASIAIGGGPPPPPIPKKCKVEVGREINVKLGSVALKNFPRVNDTSTERSFDISLSECAALAKPEIAFRDKYVSAQQADPTILSLKSGGAAGFGIVVKNGLDQQRIRFDGTPYPMRRVGDSADLPLSAAYIRIGAEGELKAGVADGAAEFTFTFP",glycan array binding signal (z-score),[1],19.6
same,glycan array binding signal (z-score),Fuc(a1-2)Gal(b1-4)Glc6S,0.336
same,glycan array binding signal (z-score),[2],0.023
same,glycan array binding signal (z-score),Fuc(a1-2)Gal6S(b1-4)Glc,0.068
same,glycan array binding signal (z-score),[3],-0.269
same,glycan array binding signal (z-score),[4],-0.171
same,glycan array binding signal (z-score),[5],0.027
same,glycan array binding signal (z-score),[6],0.36
same,glycan array binding signal (z-score),Gal(a1-2)Gal,-0.079
same,glycan array binding signal (z-score),Gal(a1-3)Gal,-0.05
same,glycan array binding signal (z-score),[7],0.099
same,glycan array binding signal (z-score),[8],0.472
same,glycan array binding signal (z-score),Gal(a1-6)Glc,-0.09
same,glycan array binding signal (z-score),[9],0.004
same,glycan array binding signal (z-score),[10],-0.185
same,glycan array binding signal (z-score),[11],-0.207
same,glycan array binding signal (z-score),[12],-0.128
same,glycan array binding signal (z-score),GalNAc(b1-3)Gal,0.216
same,glycan array binding signal (z-score),[13],-0.12
same,glycan array binding signal (z-score),[14],-0.121
same,glycan array binding signal (z-score),GlcNAc(b1-4)GlcNAc,-0.037
same,glycan array binding signal (z-score),GlcNAc(b1-6)GalNAc,-0.194
same,glycan array binding signal (z-score),Man(a1-2)Man(a1-3)Man,0.328
same,glycan array binding signal (z-score),[15],0.065
same,glycan array binding signal (z-score),[16],-0.11
same,glycan array binding signal (z-score),[17],0.048
same,glycan array binding signal (z-score),[18],0.124
same,glycan array binding signal (z-score),[19],-0.26
same,glycan array binding signal (z-score),[20],-0.006
same,glycan array binding signal (z-score),[21],0.376
same,glycan array binding signal (z-score),[22],-0.177
same,glycan array binding signal (z-score),[23],-0.15
same,glycan array binding signal (z-score),[24],0.058
same,glycan array binding signal (z-score),[25],0.325
same,glycan array binding signal (z-score),[26],0.107
same,glycan array binding signal (z-score),Neu5Ac(a2-8)Neu5Ac,-0.002
same,glycan array binding signal (z-score),[27],-0.074
same,glycan array binding signal (z-score),[28],-0.043
